This passage reports Potency results from PubChem BioAssay (Tox21).

Inconclusive results are not listed. Entries that show only a call come without a potency. Active and inactive are the calls of the source. Calls follow the shape of the dose curve; as a rule, active = well fitted cell-killing curve with a large enough effect in the repeat runs; inconclusive = weak or mixed curves, or effect the other way; inactive = no such curve, though single readings can be large or run the other way.

This experiment can be described thus: qHTS assay to identify small molecule antagonists of the glucocorticoid receptor (GR) signaling pathway - cell viability counter screen (AID 720693). Also: nearly all actives have a fitted effect of over 55% in size. The note with it: GR-bla HeLa viability, CellTiter-Glo luminescence, 18 h, with 5 nM dexamethasone present; series mostly up to 58.5 µM. An excerpt: National Center for Advancing Translational Sciences [NCATS]
NIH Chemical Genomics Center [NCGC]
U.S. Environmental Protection Agency [EPA]
National Institutes of Environmental Health Sciences [NIEHS]
National Toxicology Program [NTP]
U.S. Food and Drug Administration [FDA]
The Glucocorticoid receptor (GR) is one of the members of the nuclear receptor family of ligand-dependent transcription factors. GR plays a critical role in carbohydrate, protein and lipid metabolisms and programmed cell death. CellSensor GR-bla HeLa cell line (Invitrogen) contains a beta-lactamase reporter gene under the control of the glucocorticoid response element stably integrated into HeLa cells, a cervical cancer cell line that expresses glucocorticoid receptor. The activation of the reporter gene under culture conditions can be detected by fluorescence intensity. This cell line has been used to screen the Tox21 10K compound library and to identify the compounds that inhibit the GR signaling. The cytotoxicity of the Tox21 compound library against the GR-bla HeLa cell line was tested in parallel by measuring the cell viability using CellTiter-Glo assay in the same wells.
Tox21 Assay Protocol Summary:
The GR-bla HeLa cells were dispensed at 1500 cells/5 ul/well in 1536-well black wall/clear bottom plates using a Multidrop Combi (ThermoFisher Scientific, Waltham, MA) dispenser. After the assay plates were incubated at a 37 C/5% CO2 incubator for 4 hours, 23 nL of compounds dissolved in DMSO, positive controls or DMSO only was transferred to the assay plate by a pintool station (Kalypsys, San Diego, CA), followed by addition of 1 uL of dexamethasone (5 nM, final concentration in the well). The plates were incubated at 37 C for 18 hours. After 1 uL of LiveBLAzerTM B/G FRET substrate was added using a Flying Reagent Dispenser (Aurora Discovery, San Diego, CA), the plates were incubated at room temperature (RT) for 2 hours, and fluorescence intensity was measured by an Envision plate reader (PerkinElmer, Shelton, CT). After measurement of bla assay, 3 ul CellTiter-Glo (Promega, Madison, WI) was added to measure the cytotoxicity and the plates were then incubated at RT for 30 min. The luminescence was measured using a ViewLux (Perkin Elmer) plate reader.
For orientation: qHTS replaces the single test concentration by a dilution series.
Take `COC(=O)Nc1cccc(OC(=O)Nc2cccc(C)c2)c1`: the Potency entry is “inactive”. Turning to `CC(=O)/C=C/c1ccccc1`, the Potency result is “inactive”. Under `Clc1cnc(Oc2ccc(Oc3ncc(Cl)cc3Cl)cc2)c(Cl)c1` stands “inactive”; under `O=C(O)C(Br)Br`, “inactive”. Under `CNCC(O)c1ccc(O)cc1` (stereo not given) stands “inactive”. Turning to `CC(C)CCCCCCOC(=O)c1ccccc1C(=O)OCCCCCCC(C)C`, the Potency entry is “inactive”. Turning to `COC(C)(C)CCCC(C)C/C=C/C(C)=C/C(=O)OC(C)C` (stereo not given), the Potency entry is “inactive”. The result for `CCOC(=O)CC(SP(=O)(OC)OC)C(=O)OCC` (stereo not given) reads “inactive”; that for `Cc1ccc(O)c(C)c1`, “inactive”. As for `OCc1ccco1`, the Potency result is “inactive”.

`C=CC(=O)OCCCCCC(C)C`: the Potency result is “inactive”.

On to `C[C@]12CC[C@H](O)CC1=CC[C@@H]1[C@@H]2CC[C@]2(C)C(=O)CC[C@@H]12`, for which the Potency entry was “inactive”. The result for `CN1C(=O)CCS(=O)(=O)C1c1ccc(Cl)cc1` (stereo not given) reads “inactive”; that for `CC(C)(C)C(=O)CCl`, “inactive”. With `Cc1ccccc1N`, the Potency result is “inactive”. The result for `O=[N+]([O-])c1cc([As](=O)(O)O)ccc1O` reads “inactive”; that for `CC(=O)C1CCOC1=O` (stereo not given), “inactive”; that for `O=C/C=C/c1ccccc1`, “inactive”.

As to `CNC(=O)O/N=C(\SC)C(=O)N(C)C`, the Potency result was “inactive”. Take `CN(C)C(=O)Nc1cccc(C(F)(F)F)c1`: the Potency result was “inactive”. Regarding `Nc1ncc([N+](=O)[O-])s1`, the Potency entry was “inactive”. For the compound `[N-]=[N+]=CC(=O)OC[C@H](N)C(=O)O`, the Potency result was “inactive”. As to `O=C(O)CCCc1ccc(N(CCCl)CCCl)cc1`, the Potency result is “inactive”. Consider `Cc1cccc(C)c1N`, for which the Potency result is “inactive”.

With `Nc1ccc(N)cc1`, the Potency entry is “inactive”. Turning to `CSc1nnc(C(C)(C)C)c(=O)n1N`, the Potency entry is “inactive”. For the compound `O=[N+]([O-])c1ccc(Cl)c(Cl)c1`, the Potency result is “inactive”. Regarding `C=CC#N`, the Potency entry is “inactive”. Consider `Cc1ccc(N=C=O)cc1N=C=O`, for which the Potency result was “inactive”. The result for `CCSC(=O)N1CCCCCC1` reads “inactive”; that for `CCCCCCCCCCCCCCCCCC(=O)O`, “inactive”; that for `O=S(=O)(O)OOS(=O)(=O)O`, “inactive”. The result for `Cc1cccc(C)c1NC(=O)CN1CCCC1=O` reads “inactive”.

Regarding `C/C=C/c1ccc2c(c1)OCO2`, the Potency result is “inactive”. The result for `OC[C@@H](O)[C@H]1O[C@@H]2O[C@H](C(Cl)(Cl)Cl)O[C@@H]2[C@H]1O` reads “inactive”.

In the case of `ClCCOCCCl`, the Potency entry was “inactive”.

Take `NNc1ccccc1`: the Potency entry is “inactive”. Regarding `Sc1ccccc1`, the Potency entry is “inactive”.

Consider `CN(C)NC(=O)CCC(=O)O`, for which the Potency entry is “inactive”. Consider `CCCOC(=O)c1ccccc1C(=O)OCCC`, for which the Potency entry is “inactive”.
